The supplement of paper PMC9694430

Assays:
Assay in all cases: thermal shift delta Tm vs DMSO control; higher = stronger stabilization (binding)
Details in all cases: 12.5 µM; protein concentration 2 µM
LOC_OS04G57630-cb004 = tested on: LOC_OS04G57630-cb004
Procedure, shortened: (§1)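 Heating from 25°C to 95°C at 0.05°C/s, fluorescence was recorded for 19.5 μl wells of 2 μM E. coli-expressed, purified rice kinase domain in 100 mM potassium phosphate pH 7.5, 150 mM NaCl, 10% glycerol and 5 × SYPRO Orange with compound in DMSO. Boltzmann fits gave melting temperatures for this differential scanning fluorimetry assay. The shift reported is the mean of three replicates against the DMSO-only protein.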

LOC_OS05G07850-cb002 = tested on: LOC_OS05G07850-cb002
Procedure, shortened: as §1

LOC_OS05G16824-cb004 = tested on: LOC_OS05G16824-cb004
Procedure, shortened: as §1

LOC_OS05G28520-cb001 = tested on: LOC_OS05G28520-cb001
Procedure, shortened: as §1

LOC_OS05G30820-cb001 = tested on: LOC_OS05G30820-cb001
Procedure, shortened: as §1

LOC_OS05G43570-cb004 = tested on: LOC_OS05G43570-cb004
Procedure, shortened: as §1

LOC_OS06G16330-cb003 = tested on: LOC_OS06G16330-cb003
Procedure, shortened: as §1

LOC_OS06G22820-cb001 = tested on: T1, LOC_OS06G22820-cb001
T1 sequence (whole entry): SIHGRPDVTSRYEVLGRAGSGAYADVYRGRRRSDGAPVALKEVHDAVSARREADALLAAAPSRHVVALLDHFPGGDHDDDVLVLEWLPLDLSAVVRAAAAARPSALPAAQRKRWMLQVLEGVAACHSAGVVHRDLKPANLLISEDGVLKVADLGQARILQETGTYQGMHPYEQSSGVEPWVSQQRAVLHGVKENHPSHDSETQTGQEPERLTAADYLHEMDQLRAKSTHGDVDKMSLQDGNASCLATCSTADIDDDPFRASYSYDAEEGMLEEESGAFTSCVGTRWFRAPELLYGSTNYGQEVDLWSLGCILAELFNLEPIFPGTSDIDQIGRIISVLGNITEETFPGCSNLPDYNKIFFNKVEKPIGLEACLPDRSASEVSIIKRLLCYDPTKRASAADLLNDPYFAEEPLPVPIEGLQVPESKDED
Procedure, shortened: as §1

LOC_OS07G06570-cb004 = tested on: LOC_OS07G06570-cb004
Procedure, shortened: as §1

LOC_OS07G07230-cb001 = tested on: LOC_OS07G07230-cb001
Procedure, shortened: as §1
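Further: purified Escherichia coli-expressed rice kinase domain construct.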

Chain of LOC_OS06G16330-cb003 (as listed by the source): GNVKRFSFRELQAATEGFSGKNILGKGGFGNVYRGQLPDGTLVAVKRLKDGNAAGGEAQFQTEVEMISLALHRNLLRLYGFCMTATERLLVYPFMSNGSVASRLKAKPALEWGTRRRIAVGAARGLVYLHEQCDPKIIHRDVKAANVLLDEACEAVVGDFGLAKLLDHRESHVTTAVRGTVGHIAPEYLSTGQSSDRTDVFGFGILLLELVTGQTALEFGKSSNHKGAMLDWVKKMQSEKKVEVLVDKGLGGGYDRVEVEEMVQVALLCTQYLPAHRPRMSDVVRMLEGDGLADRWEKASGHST

Structure (SMILES) | thermal shift delta Tm (LOC_OS04G57630-cb004) | thermal shift delta Tm (LOC_OS05G07850-cb002) | thermal shift delta Tm (LOC_OS05G16824-cb004) | thermal shift delta Tm (LOC_OS05G28520-cb001) | thermal shift delta Tm (LOC_OS05G30820-cb001) | thermal shift delta Tm (LOC_OS05G43570-cb004) | thermal shift delta Tm (LOC_OS06G16330-cb003) | thermal shift delta Tm (LOC_OS06G22820-cb001) | thermal shift delta Tm (LOC_OS07G06570-cb004) | thermal shift delta Tm (LOC_OS07G07230-cb001)
C[C@@H]1COC(Nc2ccc3ncnc(Nc4ccc(OCc5nccs5)c(Cl)c4)c3c2)=N1 [Varlitinib] | 1.38 °C | 3.96 °C | -3.4 °C | 0.54 °C | 0.94 °C | 0.53 °C | 1.46 °C | 0.8 °C | 0.43 °C | 0.26 °C
Cc1ccc(C(=O)Nc2ccc(Oc3cc4cnn(C)c4cc3-c3cn[nH]c3)c(F)c2)c(=O)n1-c1ccc(F)cc1 | 1.06 °C | 12.9 °C | 0.64 °C | 0.91 °C | 0.24 °C | 1.08 °C | 5.02 °C | 1.28 °C | 1.37 °C | -0.23 °C
S=C(NCc1ccc2c(c1)OCO2)N1CCN(c2ncnc3c2oc2ccccc23)CC1 [Amuvatinib (MP-470)] | 0.4 °C | 1.46 °C | -4.2 °C | 0.42 °C | 0.8 °C | 0.49 °C | 1.01 °C | 0.7 °C | 0.32 °C | 0.06 °C
CC[C@@H]1C(=O)N(C)c2cnc(Nc3ccc(C(=O)NC4CCN(C)CC4)cc3OC)nc2N1C1CCCC1 | -0.45 °C | 0.42 °C | 1.14 °C | 0.12 °C | 0.28 °C | 0.24 °C | 0.39 °C | 0.4 °C | 0.75 °C | 0.09 °C
CC(C)[C@H](CO)Nc1nc(Nc2cccc(Cl)c2)c2ncn(C(C)C)c2n1 [Purvalanol A] | 1.65 °C | 4.54 °C | 10.1 °C | 1.68 °C | 2.51 °C | 0.79 °C | 2.99 °C | 0.25 °C | 0.14 °C | -0.31 °C
CS(=O)(=O)c1ccc(-c2cnc(N)c(C(=O)Nc3ccccc3)n2)cc1 | 0.45 °C | 8.7 °C | -1.5 °C | 0.25 °C | 0.57 °C | 0.1 °C | 2.51 °C | 0.37 °C | 0.82 °C | 0.7 °C
C=C(C)[C@@H]1CC[C@]2(C)CC[C@]3(C)[C@H](CC[C@@H]4[C@@]5(C)CC[C@H](O)C(C)(C)[C@@H]5CC[C@]43C)[C@@H]12 [Lupeol] | 0.77 °C | 0.82 °C | 1.84 °C | 0.13 °C | 0.38 °C | 0.49 °C | -2.09 °C | 0.12 °C | 1.26 °C | 0.62 °C
Cc1ccc(NC(=O)Nc2cc(C(F)(F)F)ccc2F)cc1Nc1ccc2c(c1)NC(=O)/C2=C\c1ccc[nH]1 | 0.83 °C | 1.9 °C | 2.11 °C | 0.81 °C | 0.73 °C | 1.98 °C | 1.54 °C | 1.12 °C | -0.24 °C | 1.34 °C
CCN1CCN(Cc2ccc(-c3cc4c(N[C@H](C)c5ccccc5)ncnc4[nH]3)cc2)CC1 | 0.95 °C | 5.78 °C | 3.87 °C | 1 °C | 0.48 °C | 0.5 °C | 4.68 °C | 0.76 °C | 1.03 °C | 0.13 °C
CN1CCN(S(=O)(=O)c2ccc(-c3cnc(N)c(C(=O)Nc4cccnc4)n3)cc2)CC1 | 0.6 °C | 7.93 °C | 1.41 °C | 0.68 °C | 0.46 °C | -0.03 °C | 2.59 °C | 0.9 °C | 1.34 °C | 0.52 °C
